# RORgamma inh: inhibitors of mouse ROR gamma transcriptional activity; Potency, µM (highest dose often 53.6 µM), for inactives: at the highest dose activity change, negative = inhibition, usual class: inhibitors; Drosophila S2 Gal4-RORgamma UAS-luciferase reporter, 20 h; AID 2551; hit rate 5.4% among 310,000; P51450; further: on the % scale 0 is the no-effect control and ±100 the full control effect; nearly all actives have a fitted effect of over 60% in size
# Target sequence (P51450 whole entry, looked up, the tested form may be a part): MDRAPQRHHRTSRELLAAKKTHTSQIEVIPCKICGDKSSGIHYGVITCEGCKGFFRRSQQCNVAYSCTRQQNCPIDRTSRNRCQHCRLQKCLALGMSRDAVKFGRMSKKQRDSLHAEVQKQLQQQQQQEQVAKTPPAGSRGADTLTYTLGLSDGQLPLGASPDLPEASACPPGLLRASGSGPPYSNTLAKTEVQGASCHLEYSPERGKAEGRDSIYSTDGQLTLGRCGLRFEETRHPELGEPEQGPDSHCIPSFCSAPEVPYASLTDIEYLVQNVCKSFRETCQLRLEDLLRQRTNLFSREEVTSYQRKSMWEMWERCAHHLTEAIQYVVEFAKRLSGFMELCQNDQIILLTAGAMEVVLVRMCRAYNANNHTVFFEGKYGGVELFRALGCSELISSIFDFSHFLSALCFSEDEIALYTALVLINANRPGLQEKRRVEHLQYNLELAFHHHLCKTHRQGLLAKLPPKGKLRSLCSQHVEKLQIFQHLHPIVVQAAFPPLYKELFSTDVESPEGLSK
#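 Using a luciferase readout, inhibitors were identified by reduced reporter activity in Drosophila cells coexpressing a copper-inducible Gal4–ROR gamma fusion and UAS-driven Photinus luciferase, incubated 20 hr after 700 uM copper sulfate.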
# PINK1 modulator: modulators of PINK1 expression. PINK1 immunofluorescence, high-content cytometry, 24 h. Potency, µM (titrated, usually from 76.6 µM), inactives show at the top dose activation (PINK1 increase), hits mostly activators. hit rate 0.2% among 410,000. AID 624263; active means well fitted activation curve with a large enough effect; inconclusive means small, poorly fitted or top-dose-only effect; cell line not stated here; further: % of control where 0% means no effect; nearly all actives have a fitted effect of over 65% in size
#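 Measures PINK1 amount and localization on or inside mitochondria by immunofluorescence. Stable cells get compounds at 5 concentrations for 24 hours before fixation and staining; CCCP controls included.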
# Sfp PPTase inh: inhibitors of Bacillus subtilis Sfp phosphopantetheinyl transferase; Q9F4F7; Biochemical Sfp PPTase activity, qHTS; Potency, µM, for inactives: largest response in the series, negative = inhibition, usual class: inhibitors; hit rate 3.5% among 310,000;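 further: the enzyme is Sfp with the accession as filed and its product quenches rhodamine fluorescence; 0% = enzyme reaction without inhibitor and -100% = no enzyme wells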
#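 Fluorescence-quenching assay: 15 nM Sfp-PPTase preincubated 15 min at room temperature with compound, then 5 uM rhodamine-CoA and 12.5 uM BHQ-2-labelled YbbR peptide added. Fluorescence (ex 525/em 598 nm) read at start and after 30 min; difference gives rate.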
# ClpP mod: qHTS Assay for Activators of ClpP | ATP-dependent Clp protease proteolytic subunit (Bacillus subtilis (strain 168)), P80244 | purified B. subtilis ClpP, FRET peptide cleavage, 20 min | Potency, µM (series often up to 57.5 µM), for inactives: at the top dose activity change, negative = active | hit rate 1.9% among 340,000 | AID 651965, 2013; active means well fitted falling curve with a large enough effect; inconclusive means small, poorly fitted or top-dose-only effect; inactive means no such curve, though single readings can be large or run the other way; further: the source files actives as falling curves though it sought activators and does not explain the sign; nearly all actives have a fitted effect of over 65% in size
# Target sequence (P80244 whole entry, looked up): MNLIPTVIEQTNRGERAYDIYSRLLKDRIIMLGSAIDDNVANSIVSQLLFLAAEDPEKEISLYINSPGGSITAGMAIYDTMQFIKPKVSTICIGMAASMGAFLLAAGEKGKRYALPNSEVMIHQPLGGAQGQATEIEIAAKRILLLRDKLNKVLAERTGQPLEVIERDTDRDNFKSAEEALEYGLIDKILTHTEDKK
#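 ClpP 10 microg/mL final, pH 8 Tris/KCl buffer with BSA, glycerol, Tween-20; compound pinned in; FRET-FV substrate; RT 20 min; Ex320/Em430; ΔFRET vs ADEP 5.8 microM, DMSO, no enzyme.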
# Epigenetic derep: epigenetic control regulation, reporter derepression. murine LDR cells, GFP reporter derepression, 30 h. Potency, µM (titrated, usually from 53.9 µM), inactives show at the top dose GFP activation, usual class: activators. hit rate 0.2% among 280,000. AID 1865; further: % of control where 0% means no effect; nearly all actives have a fitted effect of over 60% in size
#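 Murine LDR cells carrying a silenced, genomically integrated CMV-driven GFP reporter were exposed to compound for 30 hours at 37 C. After PBS washes, GFP-positive cells (20–120 um objects) were counted by laser-scanning microplate cytometry.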
# VP16 counter: inhibits Gal4-VP16 luciferase reporter, ROR gamma counter-screen | Potency, µM (top dose mostly 53.6 µM), for inactives: at the highest dose activity, negative = inhibition, hits mostly inhibitors | Drosophila S2 Gal4-VP16 UAS-luciferase, luminescence, 20 h | hit rate 3.5% among 310,000;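 further: Gal4-VP16 expression switched on by copper sulfate through the metallothionein promoter; on the % scale 0 is the no-effect control and ±100 the full control effect; nearly all actives have a fitted effect of over 50% in size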
# * hit, by the source's call; u = inconclusive; x = no result given; [ ] = another dose, or the depositor's remark. Sampled rows, rich in hits. Any-hit rate of the full collection: about 8.1%. Unless noted, the call rests on the fitted dose curve; in most records, active means well fitted curve in the direction sought with a large enough effect; inconclusive means small, poorly fitted or top-dose-only effect, or another doubt; inactive means no such curve, though single readings can be large; an effect the other way counts as inactive or inconclusive. Potency means the concentration at half of the fitted maximal effect.
SMILES,RORgamma inh,PINK1 modulator,Sfp PPTase inh,ClpP mod,Epigenetic derep,VP16 counter
O=C(NNC(=S)NCc1ccccc1)c1ccc2c(c1)OCO2,-22%,0%,5%,13%,-1%,u
C=COC(=O)CSc1nc(-c2cccs2)ccc1C#N,-10%,5%[38.3 µM],u,28µM*,-6%,11%
COc1ccc(OC)c(CCNC(=O)CN2C(=O)COc3ccc(S(=O)(=O)N4CCC(C)CC4)cc32)c1,x,0%,x,-1%,1%,x
CCOC(=O)C1CCCN(C(=O)c2ccccc2NC(=O)c2nsc3ccccc23)C1 (centres undefined),x,1%,x,-1%,5%,x
COc1ccc(N2CCN(C(=O)c3ccc(Cn4c(=S)[nH]c5ccc(N6CCOCC6)cc5c4=O)cc3)CC2)cc1,-42%,-1%,71µM*,x,0%,10%
COc1ccc(Br)cc1CN1CCN(C(=O)c2cccc(F)c2)CC1,9%,2%,50µM*,x,x,-3%
CCC1Oc2ccc(C)cc2N(CC(=O)N(Cc2cccnc2)Cc2ccc(C)o2)C1=O (centres undefined),14µM*,-1%[38.3 µM],-90%,2%,u,u
CCOCCCn1c(=S)[nH]c2cc(C(=O)NCCOC)ccc2c1=O,18%,3%,79µM*,1%,0%,-2%
O=c1/c(=C\c2ccc(O)cc2)sc2n1C(c1ccccc1)C(c1ccccc1)=NN=2 (centres undefined),u,2%,50µM*,-2%,3%,-11%
O=C(NC(=S)Nc1ccc2c(c1)OCCO2)c1ccc(F)cc1Cl,11µM*,0%,7%,-20%,0%,u
Clc1ccc(-c2nnc(-c3ccccc3Cl)o2)cc1,u,3%[38.3 µM],71µM*,u,-1%,u
O=C(N/N=C/C=C/c1ccc([N+](=O)[O-])cc1)c1cccs1,4µM*,1%,-30%,-2%,6%,u
CC1=C(C(=O)Nc2c(C)cc(C)cc2C)C2(CCN(C(C)C)CC2)OC1=O,x,1%,x,0%,-5%,x
Oc1sc(C=Nc2ccccc2)c2ccccc12,u,-3%,45µM*,1%,u,4%
Cc1nccn1CC(=O)N/N=C/c1ccccc1O,4µM*,0%,20%,x,4%,u
O=C(CS(=O)(=O)c1ccc(F)cc1)Nc1nnc(-c2cccs2)o1,x,2%,x,x,x,x
COc1ccc(S(=O)(=O)N(CC(=O)Nc2cccnc2)c2ccc(Cl)cc2)cc1,x,6%,x,-1%,1%,x
Cc1cc(C)n(-c2nc3ccccc3c(=O)n2OCC(=O)N(C)C)n1,20%,2%,16%,7.9µM*,1%,-10%
CCc1nn2c(=O)cc(COC(=O)c3ccccc3NC(=O)COc3ccc(C)c(C)c3)nc2s1,x,1%,x,4%,1%,x
CCOC(=O)C1CCN(C(=O)Cn2c(-c3cccs3)cc3cc(Cl)ccc32)CC1,x,0%,x,35µM*,2%,x
CCN(CC)CCn1c(NC(=O)c2ccc(Cl)cc2)nc2ccccc21,2µM*,x,12%,u,0%,2.5µM*
O=C(/C=C/c1ccc(O)c(O)c1)O[C@H](Cc1ccc(O)c(O)c1)C(=O)O,-11%,x,50µM*,x,0%,0%
Cn1cc(-c2nnc(-c3ccccc3)o2)c2ccccc21,1.4µM*,5%,16%,14µM*,3%,u
Cc1cccc(CSc2nc3c(c(-c4cccs4)c2C#N)CN(C)CC3)c1,42%,9%,-26%,-7%,4%,-3%
CCc1cccc(C)c1NC(=O)CCS(=O)(=O)c1ccc2c(c1)oc(=O)n2C,x,4%,x,-1%,1%,x
SMILES,RORgamma inh,PINK1 modulator,Sfp PPTase inh,ClpP mod,Epigenetic derep,VP16 counter
O=C(NN=Cc1ccc(N2CCOCC2)s1)c1ccc([N+](=O)[O-])cc1,x,16µM*,x,0%,x,x
CCN(CC)CCNC(=O)c1ccc2c(=O)n3nc(Nc4cccc(Cl)c4C)sc3nc2c1,x,4%,x,-10%,-1%,x
COc1ccc(C)cc1NS(=O)(=O)c1ccc2c(c1)[C@H]1C=CC[C@H]1[C@@H](c1cccc(Cl)c1)N2,x,2%,x,-1%,-2%,x
COc1ccc(CCNC(=O)c2ccc3c(c2)ncn3-c2ccc(C(C)C)cc2)cc1OC,x,0%,x,-2%,0%,x
CCc1ccc(CNC(=O)C2CCCN(c3nnc(C)c4c(C)n(-c5ccc(OC)cc5)nc34)C2)cc1 (centres undefined),x,2%,x,-28%,-2%,x
CCOc1ccccc1Nc1ccc(C(=O)O)cc1NC(C)=O,3%,1%,56µM*,-2%,1%,17%
CCCn1nnc(NC(=S)NC(=O)CC)n1,7.1µM*,1%,40µM*,2%,3%,10µM*
Cc1ccc(C)c(-n2c(-c3ccco3)n[nH]c2=S)c1,x,6%,x,-1%,x,x
O=C(O)CCCN(Cc1cccc(Br)c1)S(=O)(=O)c1ccc(Br)cc1,30%,-1%,79µM*,2%,-6%,-10%
O=C(Nc1ccc(N2CCCC2)cc1)c1cccc(F)c1,2%,9%,-26%,-6%,1%,-7%
O=C1CSC(c2cccnc2)N1CCc1ccccn1 (centres undefined),u,2%,u,-1%,1%,11µM*
NC(=S)NNC(=O)Nc1ccc(Cl)c(Cl)c1,u,2%,-26%,22µM*,-1%,14%
O=C(/C=C/c1cccs1)Nc1nncs1,-1%,1%,-4%,0%,0%,27%
CNC(=O)c1ccc(Nc2nnc(-c3ccc(C)c(S(=O)(=O)N4CCOCC4)c3)c3ccccc23)cc1,x,5%,x,-8%,-2%,x
Cn1cc(C(=O)NCCc2ccccc2)c(=O)c2cc(S(=O)(=O)N3CCCCCC3)ccc21,x,2%,x,-2%,-2%,x
COc1ccc(/C=N/n2c(-c3cc(C)[nH]n3)n[nH]c2=S)cc1OC,-4%,-1%,56µM*,5%,3%,-1%
COc1ccc(/C=C/C(=O)NC(=S)N2CCN(c3ccccn3)CC2)cc1OC,3.2µM*,0%,u,7%,7%,11µM*
COc1ccccc1NC(=S)NCCc1ccc(Cl)cc1,1.8µM*,-2%,7%,-2%,2%,7.1µM*
COCCCNC(=O)c1cc2c(=O)oc3ccc(C)cc3c2s1,x,4%,x,4%,1%,x
COc1ccc(CN2CCOc3c(O)cc(-c4cc(C)c5ccc(F)cc5n4)cc3C2)c(O)c1,x,0%,x,x,x,x
Cc1ccc2nc(COc3ccccc3NC(=O)C(C)(C)C)cc(=O)n2c1,x,1%,x,25µM*,12%,x
O=C(CN1C(=O)CCc2cc(S(=O)(=O)N3CCOCC3)ccc21)NCc1ccccc1Cl,x,1%,x,1%,0%,x
CCCCC(=O)NNC(=S)NC(=O)c1ccc(C)cc1,4.5µM*,2%,u,x,-1%,18µM*
O=C(Nc1ccc(S(=O)(=O)N2CCCCC2)cc1)C1CCCCC1,14%,5%,3%,x,x,4%

# Screens deposited in PubChem by National Center for Advancing Translational Sciences (NCATS).
